What all share (assay): thermal shift delta Tm vs DMSO control; higher = stronger stabilization (binding)
What all share (settings): 12.5 µM; protein concentration 2 µM

Assay [1] relates to LOC_OS01G01410-cb001. The method, boiled down:
(§1)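 The melting temperature shift given here is a triplicate mean, measured against protein that received only DMSO. Melting temperatures came from Boltzmann fits of differential scanning fluorimetry data on E. coli-expressed, purified rice kinase domain constructs. Each 19.5 μl well contained 2 μM kinase, 100 mM potassium phosphate pH 7.5, 150 mM NaCl, 10% glycerol, 5 × SYPRO Orange and compound in DMSO. Plates were scanned from 25°C to 95°C at 0.05°C/s.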

The test system of assay [2] is LOC_OS01G02750-cb003. The method, boiled down: as §1
The test system of assay [3] is LOC_OS01G10900-cb004. The method, boiled down: as §1
The test system of assay [4] is LOC_OS01G13800-cb001. The method, boiled down:
as §1

The subject of assay [5] is LOC_OS01G14860-cb001. The method, boiled down:
as §1

Assay [6] deals with LOC_OS01G21960-cb002. The method, boiled down:
as §1

In assay [7] the test system is LOC_OS01G39600-cb002. A digest of the protocol:
as §1

Assay [8] relates to LOC_OS01G48390-cb002. A digest of the protocol: as §1
Assay [9] concerns LOC_OS01G51400-cb002. A digest of the protocol: as §1
The subject of assay [10] is T1, LOC_OS01G52050-cb004.
T1 sequence (whole entry): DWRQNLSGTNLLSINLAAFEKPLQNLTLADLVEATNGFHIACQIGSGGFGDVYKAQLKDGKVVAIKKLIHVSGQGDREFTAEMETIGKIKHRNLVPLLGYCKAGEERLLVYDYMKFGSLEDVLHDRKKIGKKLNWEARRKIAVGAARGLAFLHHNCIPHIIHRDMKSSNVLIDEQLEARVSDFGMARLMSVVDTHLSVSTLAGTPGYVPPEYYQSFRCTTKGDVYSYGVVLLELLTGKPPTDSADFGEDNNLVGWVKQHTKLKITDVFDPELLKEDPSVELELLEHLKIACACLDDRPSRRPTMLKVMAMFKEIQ
The method, boiled down:
as §1

Structures can show the parent of a compound that is named as a salt.

`c1ccc(-c2[nH]ncc2-c2ccnc3ccccc23)nc1`: the “thermal shift delta Tm” value in [1] stood at 0.44 °C; in assay [2], 0.87 °C; in assay [3], 0.58 °C; in [4], 0.69 °C; in [5], 0.36 °C; in [6] it was 0.76 °C. Also, the “thermal shift delta Tm” value in [7] stood at 0.33 °C; in [8] it was 0.11 °C; in assay [9], 0.03 °C; in assay [10], 0.61 °C.
Consider `Cc1c(C(=O)N2CCOc3ccc(-c4ccc(N)nc4)cc3C2)ccc(S(C)(=O)=O)c1F`, for which the “thermal shift delta Tm” value in assay [1] is 0.69 °C; in assay [2], 0.8 °C; in assay [3] it was 0.01 °C; in [4], 0.06 °C; in assay [5] it was 0.22 °C; in assay [6], 0.19 °C. In addition, the “thermal shift delta Tm” value is -0.01 °C in assay [7], 0.13 °C in assay [8], 0.26 °C in assay [9] and 0.52 °C in assay [10].
On to `Nc1ncccc1-c1nc2ccc(-c3ccccc3)nc2n1-c1ccc(C2(N)CCC2)cc1` [Miransertib (ARQ 092) HCl], for which the “thermal shift delta Tm” value in [1] was 0.37 °C; in [2], 2.32 °C; in [3], 0.6 °C; in assay [4], -0.45 °C; in assay [5], 0.59 °C; in assay [6] it was 0.09 °C. The “thermal shift delta Tm” value in [7] turned out to be 0.14 °C; in [8], 0.09 °C; in assay [9], 0.08 °C; in assay [10], 0.78 °C.
Regarding `COc1cc2c3cc1Oc1c(OC)c(OC)cc4c1[C@@H](Cc1ccc(O)c(c1)Oc1ccc(cc1)C[C@@H]3N(C)CC2)N(C)CC4` [Berbamine (dihydrochloride)], the “thermal shift delta Tm” value in assay [1] is -0.04 °C; in assay [2], 0.3 °C; in assay [3] it was 0.03 °C; in assay [4] it was -0.62 °C; in [5], -0.18 °C; in [6], 0.36 °C. Further, the “thermal shift delta Tm” value in [7] was -0.05 °C; in [8], 0.32 °C; in assay [9] it was -0.01 °C; in assay [10] it was 0.22 °C.
Turning to `OCCn1cc(-c2ccc3c(c2)CC/C3=N\O)c(-c2ccncc2)n1`, the “thermal shift delta Tm” value is 0.98 °C in [1]; -2.29 °C in assay [2]; 0.31 °C in assay [3]; 0.39 °C in [4]; 0.01 °C in [5]; 0.47 °C in assay [6]. Besides, the “thermal shift delta Tm” value in assay [7] is 0.93 °C; in assay [8], 0.73 °C; in assay [9], 0.39 °C; in assay [10], -0.04 °C.
For the compound `O=C(NC(NC(=S)Nc1ccc(F)c([N+](=O)[O-])c1)C(Cl)(Cl)Cl)C(c1ccccc1)c1ccccc1` (stereo not given), the “thermal shift delta Tm” value in assay [1] is 3.6 °C; in [2], 9.2 °C; in [3], 2.57 °C; in assay [4] it was 2.31 °C; in assay [5] it was 3.26 °C; in [6], 3.31 °C. Also, the “thermal shift delta Tm” value amounted to 28.9 °C in assay [7], 3.82 °C in assay [8], 1.04 °C in assay [9] and 3.03 °C in assay [10].
For the compound `NC(=O)Nc1cc(-c2cccc(F)c2)sc1C(=O)N[C@H]1CCCNC1`, the “thermal shift delta Tm” value in assay [1] stood at 0.37 °C; in [2], 5.35 °C; in assay [3], 0.3 °C; in assay [4] it was 0.24 °C; in [5], 0.9 °C; in assay [6] it was 3.38 °C. Further, the “thermal shift delta Tm” value in assay [7] amounted to 0.2 °C; in assay [8], 0.65 °C; in assay [9] it was 0.08 °C; in assay [10], 11.6 °C.
For the compound `OC(c1cc(-c2ccc(Cl)cc2)nc2ccccc12)C1CCCCN1` (stereo not given) [Vacquinol-1], the “thermal shift delta Tm” value was 0.1 °C in assay [1]; 1.71 °C in assay [2]; 0.31 °C in [3]; 1.34 °C in [4]; 0.11 °C in [5]; 1.18 °C in assay [6]. The “thermal shift delta Tm” value in [7] was -0.2 °C; in assay [8], 0.86 °C; in [9], 0.34 °C; in [10], 0.54 °C.
`Cc1ccc(C(=O)Nc2ccc(Oc3cc4cnn(C)c4cc3-c3cn[nH]c3)c(F)c2)c(=O)n1-c1ccc(F)cc1`: the “thermal shift delta Tm” value in assay [1] amounted to 0.22 °C; in assay [2], 3.21 °C; in [3], 0.37 °C; in assay [4], 1.46 °C; in assay [5], 3.24 °C; in [6] it was 0.63 °C. Further, the “thermal shift delta Tm” value in assay [7] was 0.72 °C; in assay [8], 1.1 °C; in assay [9] it was 0.84 °C; in [10], 2.17 °C.
Take `COc1cc2nccc(Oc3ccc(NC(=O)NC4CC4)c(Cl)c3)c2cc1C(N)=O` [Lenvatinib (E7080)]: the “thermal shift delta Tm” value was 1.14 °C in [1]; 1.17 °C in assay [2]; 0.52 °C in assay [3]; 0.29 °C in assay [4]; 0.28 °C in assay [5]; 0.62 °C in assay [6]. Moreover, the “thermal shift delta Tm” value was -0.02 °C in assay [7], 0.47 °C in assay [8], 0.04 °C in assay [9] and 0.33 °C in assay [10].

Values taken from the supplement of paper PMC9694430.
